# Source: PubChem BioAssay (EPA / NIEHS)
# Results filed as inconclusive are left out. Active and inactive are the calls of the source. The calls were made as follows, unless noted: active = hit-call score of the fitted dose curve at least 0.9, where 1 is the maximum; inactive = score below 0.9.
# Key:
# [1] = CCTE_Shafer_MEA_dev_LDH: CCTE's Lactate Dehydrogenase Assay for Cytotoxicity in the Neural Network Formation Assay, Shafer Lab (AID 2284068; active = hit-call score of the fitted dose curve at least 0.9, where 1 is the maximum;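 also: exposure for twelve days from plating with re-dosing on DIV 5 and 9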)
# Summary of the method: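 Cytotoxicity companion to network-formation recordings: rat cortical neurons received compound over 12 days of development, re-dosed at DIV 5 and 9 feeds. Viability was inferred from LDH enzyme activity relative to DMSO.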
# [2] = CCTE_Shafer_MEA_dev_AB: CCTE's Alamar Blue Assay for Cytotoxicity in the Neural Network Formation Assay, Shafer Lab (AID 2284083; active = hit-call score of the fitted dose curve at least 0.9, where 1 is the maximum;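 also: resazurin reduction fluorescence as viability of cultured neurons; twelve days of exposure from plating with re-dosing on DIV 5 and 9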)
# Summary of the method: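 Fluorescent resazurin reduction serves as the viability read-out, with DMSO as negative control and baseline. Cells were primary rat cortical neurons grown on MEA plates and dosed from day 0 to day 12, treatment renewed on DIV 5 and 9.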
# [3] = CCTE_Shafer_MEA_dev_mutual_information_norm: CCTE's Neural Network Formation Assay for Mutual Information Normalization, Shafer Lab (AID 2284091);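 also: mutual information between electrodes summarised as area under curve across four recording days; potency is for a decrease in mutual information relative to DMSO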
# Summary of the method: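 Exposure of primary rat cortical neurons began at plating and ran to DIV 12, with full media and treatment renewal after DIV 5 and 9 recordings. Mutual information AUC (DIV 5–12) was analysed for loss versus DMSO.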
# [4] = CCTE_Shafer_MEA_dev_correlation_coefficient_mean: CCTE's Neural Network Formation Assay for Mean Correlation Coefficient, Shafer Lab (AID 2284093);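 also: well mean pairwise spike train correlation integrated as AUC over recording days 5 to 12; potency fitted for loss of correlation relative to DMSO vehicle wells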
# Summary of the method: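 Read-out: well-mean correlation coefficient of spike trains between electrode pairs, collapsed over four recording days as trapezoidal area-under-the-curve. Developing rat cortical neuron networks grown on MEAs received test chemical continuously from plating.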
# [5] = CCTE_Mundy_HCI_Cortical_Synap_Neur_Matur_NeuriteSpotCountPerNeuriteLength: CCTE's Synaptogenesis and Neurite Maturation Assay in rat cortical cells for Neurite Spot Count per Neurite Length, Mundy Lab (AID 2284210)
# Summary of the method: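 Neurite-associated synapse density (synaptophysin puncta per unit neurite length) is measured by fluorescence high-content imaging in rat cortical cultures treated from DIV 7 and fixed at DIV 12, with DMSO as negative control.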
# [6] = CCTE_Mundy_HCI_Cortical_Synap_Neur_Matur_BPCount: CCTE's Synaptogenesis and Neurite Maturation Assay in rat cortical cells for Branch Point Count, Mundy Lab (AID 2284211)
# Summary of the method: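 HCI read-out of branch points from MAP2/synaptophysin/Hoechst immunofluorescence; rat cortical cultures, AraC DIV 5, dosing DIV 7, fixed DIV 12; fit in positive direction vs DMSO baseline.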
# [7] = CCTE_Mundy_HCI_Cortical_NOG_NeuriteCount: CCTE's Neurite Outgrowth Assay in rat cortical cells for Neurite Count, Mundy Lab (AID 2284212);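 also: cells fixed about two days after chemical exposure began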
# Summary of the method: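 Rat cortical primary cells; compound added 2 h post-plating, 1/10 dilution of working solution. Anti-betaIII-tubulin/AF488 ICC; ArrayScan neurite count vs DMSO.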
# [8] = CCTE_Mundy_HCI_Cortical_NOG_NeuriteLength: CCTE's Neurite Outgrowth Assay in rat cortical cells for Neurite Length, Mundy Lab (AID 2284213);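 also: neurites imaged about 48 to 50 h after chemical exposure began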
# Summary of the method: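 First, rat primary cortical cells were plated and, 2 h later, given test chemical as a 1/10 dilution. Finally, βIII-tubulin immunostaining enabled automated imaging of neurite length.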
# [9] = CCTE_Mundy_HCI_Cortical_Synap_Neur_Matur_NeuriteLength: CCTE's Synaptogenesis and Neurite Maturation Assay in rat cortical cells for Neurite Length, Mundy Lab (AID 2284214)
# Summary of the method: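 Cultures of rat primary cortical cells received chemical at DIV 7 and were fixed at DIV 12, after glial arrest with AraC at DIV 5. Neurite length was measured by automated imaging of MAP2 immunofluorescence.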
# [10] = CCTE_Mundy_HCI_Cortical_Synap_Neur_Matur_NeuriteSpotCountPerNeuron: CCTE's Synaptogenesis and Neurite Maturation Assay in rat cortical cells for Neurite Spot Count per Neuron Count, Mundy Lab (AID 2284215)
# Summary of the method: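 Rat primary cortical cells received AraC at DIV 5, then chemicals with a media change at DIV 7, and were fixed at DIV 12. Synaptophysin puncta on MAP2-stained neurites per neuron were counted by high-content imaging, fitted relative to DMSO.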
# [11] = CCTE_Mundy_HCI_Cortical_Synap_Neur_Matur_SynapseCount: CCTE's Synaptogenesis and Neurite Maturation Assay in rat cortical cells for Synapse Count, Mundy Lab (AID 2284218)
# Summary of the method: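 Cells were plated, allowed 2 hr to attach, treated with AraC at DIV 5, then exposed to chemicals from DIV 7 until DIV 12. After fixation and MAP2/synaptophysin immunolabelling, synapses per neuron were quantified by automated imaging against DMSO.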
# [12] = CCTE_Mundy_HCI_hN2_NOG_NeuriteCount: CCTE's Neurite Outgrowth Assay in human hN2 cells for Neurite Count, Mundy Lab (AID 2284219; active = hit-call score of the fitted dose curve at least 0.9, where 1 is the maximum)
# Summary of the method: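 In this morphology assay, hNP1-derived neurons received test chemical 2 h post-plating and were fixed two days later in warm paraformaldehyde/sucrose containing Hoechst 33342. Neurites, labelled by rabbit anti-βIII-tubulin (1:800) and Alexa Fluor-488 (1:500), were counted automatically.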
# [13] = CCTE_Mundy_HCI_hN2_NOG_NeuriteLength: CCTE's Neurite Outgrowth Assay in human hN2 cells for Neurite Length, Mundy Lab (AID 2284220; active = hit-call score of the fitted dose curve at least 0.9, where 1 is the maximum)
# Summary of the method: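 Using βIII-tubulin immunofluorescence and Hoechst nuclear counterstain, this component quantifies neurite length in hNP1-derived neurons.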
# [14] = CCTE_Mundy_HCI_hN2_NOG_NeuronCount: CCTE's Neurite Outgrowth Assay in human hN2 cells for Neuron Count, Mundy Lab (AID 2284221; active = hit-call score of the fitted dose curve at least 0.9, where 1 is the maximum)
# Summary of the method: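 Read-out is the number of betaIII-tubulin-positive neurons imaged by automated high-content analysis, with DMSO as negative control.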
# [15] = CCTE_Mundy_HCI_Cortical_Synap_Neur_Matur_NeuriteCount: CCTE's Synaptogenesis and Neurite Maturation Assay in rat cortical cells for Neurite Count, Mundy Lab (AID 2284222);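 also: exposure from day 7 to day 12 in vitro with readout at day 12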
# Summary of the method: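 Chemical exposure runs DIV 7–12 in rat cortical cultures, glia suppressed by AraC at DIV 5; measurement is at DIV 12. Imaging-derived neurite counts are fitted against DMSO baseline.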
# [16] = CCTE_Mundy_HCI_Cortical_Synap_Neur_Matur_CellBodySpotCount: CCTE's Synaptogenesis and Neurite Maturation Assay in rat cortical cells for Cell Body Spot Count, Mundy Lab (AID 2284223)
# Summary of the method: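 Rat primary cortical cultures received AraC at DIV 5 to arrest glia, were dosed with chemical at DIV 7 with media change, and were fixed at DIV 12 (288.33 h). Synaptophysin puncta on MAP2-positive cell bodies per neuron were counted by high-content imaging versus DMSO.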
# [17] = CCTE_Mundy_HCI_Cortical_NOG_NeuronCount: CCTE's Neurite Outgrowth Assay in rat cortical cells for Neuron Count, Mundy Lab (AID 2284236; active = hit-call score of the fitted dose curve at least 0.9, where 1 is the maximum;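 also: neurons counted by imaging betaIII-tubulin and Hoechst stained cortical cells; cells exposed to compound for about 48 hours before fixation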)
# Summary of the method: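 Read-out: neuron number by high-content imaging of betaIII-tubulin (Alexa Fluor-488) and Hoechst-labelled rat primary cortical cells.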
# [18] = CCTE_Mundy_HCI_Cortical_NOG_BPCount: CCTE's Neurite Outgrowth Assay in rat cortical cells for Branch Point Count, Mundy Lab (AID 2284237);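 also: branch points counted about two days after chemical exposure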
# Summary of the method: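 Measured 50.33 h after dosing, this morphology endpoint uses rat primary cortical cultures labelled for betaIII-tubulin. Branch points are quantified by high-content imaging, with DMSO as negative control and baseline.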
# [19] = CCTE_Mundy_HCI_hNP1_Casp3_7: CCTE's Caspase-Glo 3/7 Assay in human neuroprogenitor cells for Apoptosis, Mundy Lab (AID 2284240)
# Summary of the method: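 Neuroepithelial-lineage stem cells from WA09 embryonic cells were treated with chemicals after 40–44 h of culture. Twenty-four hours later, caspase-3/7 activation was detected luminescently after a 30 min room-temperature reagent step, with DMSO as baseline.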
# [20] = CCTE_Mundy_HCI_hNP1_CellTiter: CCTE's Cell Titer-Glo 2 Assay in human neuroprogenitor cells for Viability, Mundy Lab (AID 2284241; active = hit-call score of the fitted dose curve at least 0.9, where 1 is the maximum;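 also: a hit is a drop in ATP luminescence versus DMSO meaning reduced viability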)
# Summary of the method: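 Measures ATP content in human neural progenitors derived from WA09 embryonic cells. Read-out at 26.5 hours after dosing, with DMSO serving as the negative control and baseline.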
# [21] = CCTE_Mundy_HCI_Cortical_Synap_Neur_Matur_NeuronCount: CCTE's Synaptogenesis and Neurite Maturation Assay in rat cortical cells for Neuron Count, Mundy Lab (AID 2284242; active = hit-call score of the fitted dose curve at least 0.9, where 1 is the maximum;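 also: neuron number from Hoechst nuclei and MAP2 staining by high-content imaging; hits reduce neuron count versus DMSO baseline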)
# Summary of the method: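 Cortical cells from rat are plated, treated with AraC at DIV 5, and exposed to test chemicals with a media change at DIV 7. At DIV 12 they are fixed and immunostained (MAP2, synaptophysin), and imaged neuron counts are compared against DMSO controls.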
structure (smiles),measurement,setting,value
CCC[CH2][Sn]([CH2]CCC)([CH2]CCC)[O][Sn]([CH2]CCC)([CH2]CCC)[CH2]CCC,AC50,[1],32.8 nM (active)
same,AC50,[2],45.5 nM (active)
same,AC50,[3],34.5 nM (active)
same,AC50,[4],33.5 nM (active)
same,outcome,[5],inactive
same,AC50,[6],23 nM (active)
same,AC50,[7],27.8 nM (active)
same,AC50,[8],22.1 nM (active)
same,AC50,[9],14.5 nM (active)
same,AC50,[10],22.6 nM (active)
same,AC50,[11],22 nM (active)
same,AC50,[12],47.8 nM (active)
same,AC50,[13],43.6 nM (active)
same,AC50,[14],31.9 nM (active)
same,outcome,[15],inactive
same,AC50,[16],31.1 nM (active)
same,AC50,[17],31.1 nM (active)
same,AC50,[18],27.7 nM (active)
same,AC50,[19],115 nM (active)
same,AC50,[20],57.2 nM (active)
same,AC50,[21],10.8 nM (active)
